For the assay, the target named is Cell division control protein 42 homolog (Homo sapiens) (UniProt P60953). Briefly: Cdc42 wildtype GTP-binding inhibitors, late-stage follow-up, mechanism study for Ras-family GTPase inhibitor project, biochemical, compound preincubation comparison, flow cytometry beads, Bodipy-FL-GTP (AID 720712). The note with it: GST-Cdc42 beads, EDTA, protocol A; series mostly up to 100 µM.

The source made the active and inactive calls.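 How the source made its calls: active means EC50 at most 10 µM with response changing by at least 30 points across doses, from an acceptable curve fit; inactive means the rest.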

Chain of Cell division control protein 42 homolog (Homo sapiens) (P60953 whole entry, looked up): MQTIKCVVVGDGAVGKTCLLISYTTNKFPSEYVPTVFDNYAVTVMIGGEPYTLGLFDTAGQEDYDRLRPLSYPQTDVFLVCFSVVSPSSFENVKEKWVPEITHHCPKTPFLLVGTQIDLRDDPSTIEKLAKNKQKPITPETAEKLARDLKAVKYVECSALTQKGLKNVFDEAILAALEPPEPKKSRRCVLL

On to `CC1(C)Cc2c(sc(NC(=S)NC(=O)c3ccc(N=[N+]=[N-])cc3)c2C(=O)O)CO1`, for which the call was inactive. In the case of `CC1(C)Cc2c(sc(NC(=S)NC(=O)c3cccc(N=[N+]=[N-])c3)c2C(=O)O)CO1` it was “inactive”.
